Here are results for three molecules from PubChem BioAssay (NCATS).

Test [1] can be described thus: qHTS assay for small molecule antagonists of peroxisome proliferator-activated receptor delta signaling (AID 588535; active = well fitted inhibition curve with a large enough effect in the signal ratio, with a control signal flat, not every such curve was filed as active; the % refers to the signal ratio;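 as to max response: cells co-treated with a PPAR-delta agonist as stimulator during compound exposure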). The following applies: HEK293T PPARd-UAS-bla, beta-lactamase FRET ratio, 18 h; 460 nm channel. In outline:
(§1)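 Cell-based beta-lactamase assay in antagonist mode: 4000 HEK293T PPAR-delta-UAS-bla cells per well, 5 hr preincubation then 18 hr compound incubation at 37 C. IC50 obtained by Hill equation fitting.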
A general note: qHTS replaces the single test concentration by a dilution series.

Test [2] concerns the target Peroxisome proliferator-activated receptor delta (Homo sapiens) (UniProt Q03181). Described as above. The conditions noted are these: HEK293T PPARd-UAS-bla, beta-lactamase FRET ratio, 18 h; series mostly up to 76.7 µM. Put shortly:
as §1

Test [3] has as its target Vitamin D3 receptor (Homo sapiens) (UniProt P11473). Briefly: qHTS assay for small molecule antagonists of vitamin D receptor signaling (AID 588541).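 Also: receptor activated by calcitriol during compound treatment; % is scaled to controls: 0 for no effect and ±100 for the full control effect.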 The following applies: HEK293T VDR-UAS-bla, beta-lactamase ratio, antagonist mode; series mostly up to 76.7 µM. In outline:
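Antagonist-mode beta-lactamase reporter assay: HEK293T VDR-UAS-bla cells were exposed to titrated compound alongside 1-alpha,25-dihydroxyvitamin D3 at 3 nM final for 16 h. Values were normalized to the 50 nM agonist control and DMSO basal, with IC50 and efficacy from Hill equation fits.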

Test [4] has as its target Androgen receptor (Homo sapiens) (UniProt P10275). Briefly: qHTS assay for small molecule agonists of androgen receptor signaling (AID 588515; active = well fitted curve in the direction sought with a large enough effect in the signal ratio, with a control signal flat; the % refers to the signal ratio; also: % is scaled to controls: 0 for no effect and ±100 for the full control effect). The following applies: AR-UAS-bla HEK293, beta-lactamase ratio, agonist 16 h; stronger effect = higher value. The source says:
NIH Chemical Genomics Center [NCGC] U.S. Environmental Protection Agency [EPA] National Institutes of Environmental Health Sciences [NIEHS] National Toxicology Program [NTP] NCGC Assay Overview Androgen receptor (AR), located at chromosome Xq11-12, is an important member of nuclear hormone receptors. AR signaling plays a critical role in AR-dependent prostate cancer and other androgen related diseases. Considerable attention has been given in the past decades to the possibility of some of environmental chemicals which may contribute the endocrine disruption. Therefore, it is important to understand the effect of environmental chemicals in AR signaling pathway.
NCGC Assay Protocol Summary Using a beta-lactamase reporter-gene under control of the AR response element, a cell-based assay [GeneBLAzer AR-UAS-bla-GripTite assay developed by Invitrogen] was used to measure AR ligands signaling. AR-UAS-bla-GripTite HEK 293 cells were used with assay medium containing 10% dialyzed FBS, 0.1 mM NEAA and 1 mM sodium pyruvate. The assay was performed in clear bottom black Greiner 1536-well plates. […] Library compounds were measured for their ability to stimulate the reporter gene activity. […] The fluorescence intensity (405 nm excitation, 460/530 nm emission) was measured using an EnVision plate reader. […] Detection; Fluorescence; Envision plate reader

For test [5] the target is unchanged. The experiment in a line: qHTS assay for small molecule antagonists of androgen receptor signaling (AID 588516; active = well fitted curve in the direction sought with a large enough effect in the signal ratio, with a control signal flat, not every such curve was filed as active; the % refers to the signal ratio; also: % is scaled to controls: 0 for no effect and ±100 for the full control effect). The following applies: AR-UAS-bla HEK293, beta-lactamase ratio, antagonist mode, 16 h; series mostly up to 76.8 µM. In outline: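 AR-UAS-bla GripTite HEK 293 cells (2000/well) treated with compound titrations plus 10 nM R1881 for 16 h at 37C. Beta-lactamase read by CCF4 FRET (460/530 nm); IC50 from Hill fits, normalized to R1881 and DMSO control wells.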

Test [6] concerns the target Glucocorticoid receptor (Homo sapiens) (UniProt P04150). The experiment in a line: qHTS assay for small molecule agonists of glucocorticoid receptor signaling (AID 588532; active = well fitted curve in the direction sought with a large enough effect in the signal ratio, with a control signal flat; the % refers to the signal ratio;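 also: 100% = dexamethasone at 0.1 µM and 0% = DMSO only wells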). The conditions noted are these: HeLa MMTV-bla, beta-lactamase ratio, agonist, 18 h; stronger effect = higher value; percent of dexamethasone control, DMSO zero. In outline:
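Agonist-mode qHTS: GRE-driven beta-lactamase in HeLa cells exposed 18 h to titrated compounds (up to 92 uM), then CCF4 ratio read after 2 h at RT; Hill-fitted EC50, efficacy relative to 0.1 uM dexamethasone.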

The target is the same in test [7]. The experiment in a line: qHTS assay for small molecule antagonists of glucocorticoid receptor signaling (AID 588533; active = well fitted inhibition curve with a large enough effect in the signal ratio, with a control signal flat, not every such curve was filed as active; the % refers to the signal ratio;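 also: cells stimulated with 2 nM dexamethasone as agonist; % is scaled to controls: 0 for no effect and ±100 for the full control effect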). The conditions noted are these: HeLa MMTV-bla, GRE beta-lactamase ratio, antagonist mode, 18 h; series mostly up to 76.8 µM. Put shortly: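 Antagonist-mode qHTS: compound titrations added to GRE-bla HeLa cells, then dexamethasone 2 nM final; 18 h, 37 C. CCF4 FRET fluorescence normalized to dexamethasone and DMSO; IC50 from Hill fit.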

Test [8] deals with Peroxisome proliferator-activated receptor gamma (Homo sapiens) (UniProt P37231). Briefly: qHTS assay for small molecule agonists of peroxisome proliferator-activated receptor gamma signaling (AID 588536; active = well fitted curve in the direction sought with a large enough effect in the signal ratio, with a control signal flat, not every such curve was filed as active; the % refers to the signal ratio;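 also: 0% = DMSO basal wells and 100% = rosiglitazone at 2 µM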). The conditions noted are these: HEK293 PPARg-UAS-bla, beta-lactamase ratio, 16 h, percent of rosiglitazone response, DMSO as zero; series mostly up to 76.7 µM. In outline:
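Ratiometric blue/green fluorescence (405 nm excitation; 460 and 530 nm emission) from CCF4-loaded HEK293 reporter cells serves as signal. Exposure to test compounds lasts 16 h at 37 C in medium containing 1% charcoal/dextran-treated serum.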

The target of test [9] is Bile acid receptor (Homo sapiens) (UniProt Q96RI1). The experiment in a line: qHTS assay for small molecule antagonists of farnesoid X receptor signaling (AID 588526). Also: % is scaled to controls: 0 for no effect and ±100 for the full control effect. The conditions noted are these: HEK293T FXR-UAS-bla, beta-lactamase ratio, antagonist mode; series mostly up to 76.7 µM. Put shortly: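 Beta-lactamase reporter antagonist mode: HEK293T FXR-UAS-bla cells, titrated compound, CDCA stimulation, 16 h 37 C, CCF4 dye 2 h RT. Data normalized to CDCA 50 uM and DMSO; Hill-fit IC50.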

For test [10], the target named is Peroxisome proliferator-activated receptor gamma (Homo sapiens) (UniProt P37231). The experiment in a line: qHTS assay for small molecule antagonists of peroxisome proliferator-activated receptor gamma signaling (AID 588537; active = well fitted inhibition curve with a large enough effect in the signal ratio, with a control signal flat, not every such curve was filed as active; the % refers to the signal ratio;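 also: reporter cells co-stimulated with 50 nM rosiglitazone agonist during compound treatment; % of control where 0% means no effect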). The following applies: HEK293 PPARg-UAS-bla, beta-lactamase ratio, antagonist mode; series mostly up to 76.8 µM. In outline: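 Inhibitors of agonist-stimulated UAS-bla reporter activity were sought in HEK293 cells; rosiglitazone (50 nM) defined full signal and DMSO baseline. Curves fitted to Hill model gave IC50 and efficacy.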

Results filed as inconclusive are left out. Active and inactive are the calls of the source. Unless noted, calls follow the shape of the full dose curve.

Vitamin D3 receptor (Homo sapiens), sequence (P11473 whole entry, looked up): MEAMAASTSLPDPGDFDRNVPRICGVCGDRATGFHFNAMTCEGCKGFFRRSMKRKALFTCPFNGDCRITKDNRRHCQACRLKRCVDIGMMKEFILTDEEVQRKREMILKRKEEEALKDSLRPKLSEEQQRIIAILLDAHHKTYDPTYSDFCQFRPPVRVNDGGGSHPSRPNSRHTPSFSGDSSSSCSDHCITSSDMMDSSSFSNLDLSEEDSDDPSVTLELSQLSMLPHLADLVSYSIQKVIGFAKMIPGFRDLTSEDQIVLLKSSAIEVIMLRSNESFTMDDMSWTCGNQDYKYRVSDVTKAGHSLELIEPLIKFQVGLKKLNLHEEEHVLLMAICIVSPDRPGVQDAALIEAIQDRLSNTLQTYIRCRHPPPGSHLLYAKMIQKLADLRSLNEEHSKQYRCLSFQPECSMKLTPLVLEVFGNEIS
Glucocorticoid receptor (Homo sapiens), sequence (P04150 whole entry, looked up): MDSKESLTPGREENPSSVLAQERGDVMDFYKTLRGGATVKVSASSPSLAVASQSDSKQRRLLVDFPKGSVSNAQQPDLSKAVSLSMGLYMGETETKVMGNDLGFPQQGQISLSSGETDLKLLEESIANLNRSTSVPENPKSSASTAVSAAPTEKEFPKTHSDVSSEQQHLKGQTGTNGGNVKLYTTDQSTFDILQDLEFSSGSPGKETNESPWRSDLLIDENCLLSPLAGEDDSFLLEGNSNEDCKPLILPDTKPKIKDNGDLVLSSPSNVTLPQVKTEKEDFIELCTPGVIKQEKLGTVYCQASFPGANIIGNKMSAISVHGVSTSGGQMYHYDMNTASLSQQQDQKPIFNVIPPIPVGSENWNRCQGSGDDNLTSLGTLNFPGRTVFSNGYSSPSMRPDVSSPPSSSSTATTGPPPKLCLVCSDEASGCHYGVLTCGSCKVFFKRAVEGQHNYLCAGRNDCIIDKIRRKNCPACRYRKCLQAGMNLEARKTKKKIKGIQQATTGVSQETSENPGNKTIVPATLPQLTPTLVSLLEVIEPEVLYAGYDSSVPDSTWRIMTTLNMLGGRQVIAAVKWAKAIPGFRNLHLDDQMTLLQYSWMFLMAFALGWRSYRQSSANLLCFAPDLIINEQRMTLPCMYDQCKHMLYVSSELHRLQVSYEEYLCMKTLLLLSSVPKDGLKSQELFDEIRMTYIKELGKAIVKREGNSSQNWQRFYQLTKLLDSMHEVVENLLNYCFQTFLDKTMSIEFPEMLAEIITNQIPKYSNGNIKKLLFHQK
Peroxisome proliferator-activated receptor gamma (Homo sapiens), sequence (P37231 whole entry, looked up): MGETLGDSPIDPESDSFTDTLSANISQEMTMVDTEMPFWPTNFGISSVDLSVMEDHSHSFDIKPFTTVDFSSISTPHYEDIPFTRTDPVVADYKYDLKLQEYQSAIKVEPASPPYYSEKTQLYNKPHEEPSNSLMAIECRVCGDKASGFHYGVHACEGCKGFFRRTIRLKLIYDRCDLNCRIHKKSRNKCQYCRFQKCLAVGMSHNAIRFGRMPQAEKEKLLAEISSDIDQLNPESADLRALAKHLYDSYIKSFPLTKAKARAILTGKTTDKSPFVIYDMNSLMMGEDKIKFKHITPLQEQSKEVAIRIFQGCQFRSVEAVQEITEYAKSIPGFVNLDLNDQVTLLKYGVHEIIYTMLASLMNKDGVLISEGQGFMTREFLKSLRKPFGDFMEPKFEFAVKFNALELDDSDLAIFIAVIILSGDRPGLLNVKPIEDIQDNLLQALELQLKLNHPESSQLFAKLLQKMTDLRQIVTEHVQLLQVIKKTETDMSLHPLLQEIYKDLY
Peroxisome proliferator-activated receptor delta (Homo sapiens), sequence (Q03181 whole entry, looked up): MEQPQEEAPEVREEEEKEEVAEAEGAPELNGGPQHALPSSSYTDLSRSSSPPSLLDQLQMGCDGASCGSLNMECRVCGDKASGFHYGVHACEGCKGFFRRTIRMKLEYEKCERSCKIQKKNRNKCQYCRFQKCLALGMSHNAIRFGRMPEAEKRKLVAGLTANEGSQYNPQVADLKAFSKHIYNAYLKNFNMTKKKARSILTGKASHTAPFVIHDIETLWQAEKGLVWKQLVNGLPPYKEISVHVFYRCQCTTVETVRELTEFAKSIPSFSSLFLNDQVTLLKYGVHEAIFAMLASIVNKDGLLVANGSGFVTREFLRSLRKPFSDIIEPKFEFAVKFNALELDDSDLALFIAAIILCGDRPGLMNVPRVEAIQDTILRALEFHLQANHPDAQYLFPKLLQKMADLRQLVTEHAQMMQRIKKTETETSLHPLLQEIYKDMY
Androgen receptor (Homo sapiens), sequence (P10275 whole entry, looked up): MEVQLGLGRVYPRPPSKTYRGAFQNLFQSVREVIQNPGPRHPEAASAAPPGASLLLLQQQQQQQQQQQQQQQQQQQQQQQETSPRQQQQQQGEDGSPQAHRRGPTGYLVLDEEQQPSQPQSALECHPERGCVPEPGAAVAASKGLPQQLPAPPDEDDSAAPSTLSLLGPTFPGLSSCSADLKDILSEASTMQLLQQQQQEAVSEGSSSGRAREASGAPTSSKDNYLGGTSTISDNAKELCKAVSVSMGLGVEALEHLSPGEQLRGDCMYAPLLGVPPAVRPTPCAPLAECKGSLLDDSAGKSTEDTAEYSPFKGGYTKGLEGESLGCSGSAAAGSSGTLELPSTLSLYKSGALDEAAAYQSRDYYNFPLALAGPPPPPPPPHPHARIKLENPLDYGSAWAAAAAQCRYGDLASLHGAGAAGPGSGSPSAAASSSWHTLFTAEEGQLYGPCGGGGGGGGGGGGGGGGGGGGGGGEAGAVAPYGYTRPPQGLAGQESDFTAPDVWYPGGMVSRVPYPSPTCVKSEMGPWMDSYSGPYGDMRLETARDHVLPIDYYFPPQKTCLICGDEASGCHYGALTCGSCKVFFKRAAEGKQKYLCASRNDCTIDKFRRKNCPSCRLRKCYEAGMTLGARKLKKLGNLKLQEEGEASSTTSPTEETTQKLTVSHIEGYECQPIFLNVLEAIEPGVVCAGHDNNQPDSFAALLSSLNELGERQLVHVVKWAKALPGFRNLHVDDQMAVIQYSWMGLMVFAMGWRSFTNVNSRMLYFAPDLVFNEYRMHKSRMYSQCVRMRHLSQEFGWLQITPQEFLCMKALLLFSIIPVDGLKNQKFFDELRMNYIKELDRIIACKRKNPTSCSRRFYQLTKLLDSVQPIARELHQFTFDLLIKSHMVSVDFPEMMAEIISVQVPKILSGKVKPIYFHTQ
Bile acid receptor (Homo sapiens), sequence (Q96RI1 whole entry, looked up): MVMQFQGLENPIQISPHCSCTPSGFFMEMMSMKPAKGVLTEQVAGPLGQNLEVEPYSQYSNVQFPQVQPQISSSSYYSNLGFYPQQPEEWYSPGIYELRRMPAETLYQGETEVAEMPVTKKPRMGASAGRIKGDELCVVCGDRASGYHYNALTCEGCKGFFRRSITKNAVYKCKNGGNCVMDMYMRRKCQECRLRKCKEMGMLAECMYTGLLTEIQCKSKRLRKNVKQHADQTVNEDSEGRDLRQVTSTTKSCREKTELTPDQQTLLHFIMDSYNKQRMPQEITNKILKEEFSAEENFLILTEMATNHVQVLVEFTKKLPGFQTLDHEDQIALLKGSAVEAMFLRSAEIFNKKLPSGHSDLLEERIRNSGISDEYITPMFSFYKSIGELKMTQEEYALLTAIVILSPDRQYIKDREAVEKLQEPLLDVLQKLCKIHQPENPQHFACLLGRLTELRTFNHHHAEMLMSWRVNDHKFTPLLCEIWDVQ

For `O=C(/C=C/C=C/c1ccc2c(c1)OCO2)N1CCCCC1`, in test [1], the max response is -63.1%. The result in test [2] and in [3] was inactive.
For `COc1ccc(CCC(=O)c2c(O)cc(O[C@@H]3O[C@H](CO)[C@@H](O)[C@H](O)[C@H]3O[C@@H]3O[C@@H](C)[C@H](O)[C@@H](O)[C@H]3O)cc2O)cc1O`, the activation in test [4] was 12.1% (inactive); in test [6], -0.542% (inactive). Also, the result in test [5], in test [7], in test [8] and in test [3] was inactive.
Regarding `C=C1C[C@]23C[C@@]1(O)CC[C@H]2[C@@]12C=C[C@H](O)[C@@](C)(C(=O)O1)[C@H]2[C@@H]3C(=O)O`, the outcome in [9], in [7], in [2], in test [8], in test [10] and in [3] was inactive. For the same molecule, the activation in [6] is -5.06% (inactive). In addition, in test [1], the max response amounted to 8.68%.
